Screens deposited in PubChem BioAssay by several laboratories.
hcDAF-12 act: activators of H. contortus DAF-12 nuclear receptor. HEK293 hcDAF-12 lit1-tk-luc reporter, luminescence; 0% DMSO, 100% Δ7-dafachronic acid. activation, % at 6.8 µM. 370,000 tested, 1.4% active. AID 652067;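 active means activation above the mean of all tested compounds plus 3 SD, cut at about 5.5% in these data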;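 further: 100% = response to 3 µM Δ7-dafachronic acid high control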
hgDAF12 agonist: hgDAF-12 agonism, primary luciferase screen. AID 687014. HEK293 GAL4-hgDAF12 UAS-luciferase reporter, agonist luminescence; normalized to butyrate control. activation, % at 6.8 µM. 370,000 tested, 1.8% active;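 active means activation above a cutoff set at the mean of all screened compounds plus 3 SD, cut at about 10% in these data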;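 further: 0% = DMSO wells and 100% = sodium butyrate wells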
esBAF inh: inhibitors of esBAF chromatin remodeling in mouse ES cells. reporter increase, % at 12.5 µM. Bmi1-luciferase knock-in reporter, 24 h; 100% = twice the neutral-well signal. AID 602393. 350,000 tested, 2% active; in the data active means activation above about 40%;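 further: 0% = median of the plate's neutral control wells and 100% = double that signal; a rise in the Bmi1 reporter signal indicates esBAF inhibition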
ssDAF-12 act: activators of S. stercoralis DAF-12 nuclear receptor | HEK293 ssDAF-12/GRIP1 lit1-tk-luc reporter, luminescence; % of 3 µM dafachronic acid response | activation, % at 6.8 µM | 370,000 tested, 1% active;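 active means activation above the mean over all tested compounds plus 3 SD, cut at about 0.9% in these data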;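 further: 0% = DMSO-only wells and 100% = 3 µM delta7-dafachronic acid wells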
Wnt act: activators of Wnt/beta-catenin signaling | activation, % at 9.35 µM | Wnt/beta-catenin reporter cell assay, activator, plate reader | 300,000 tested, 1.2% active; in the data active means activation above about 30%, passing the limit was not always enough;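 further: 0% = neutral control wells and 100% = positive control wells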
DAX1 inh: DAX1 (NR0B1) inhibition, primary screen; HEK293T StAR-luciferase reporter, SF-1/DAX-1 repression relief; 370,000 tested, 1.1% active; inhibition, % at 6.8 µM;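 active means inhibition above the mean over all tested compounds plus 3 SD, cut at about 3.6% in these data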;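 further: 0% = DAX-1 cells with DMSO and 100% = cells lacking DAX-1 with DMSO; higher inhibition means more luminescence from relief of DAX-1 repression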
* = called active by the depositor; . = not tested or not shown. Compounds with a hit are over-represented: about 4.2% of the library has one in this group of screens.

SMILES	hcDAF-12 act	hgDAF12 agonist	esBAF inh	ssDAF-12 act	Wnt act	DAX1 inh
O=C(Nc1nnc(SCc2ccc(Cl)cc2)s1)C1CC(=O)N(Cc2ccccc2)C1 (stereo not given)	1	-1	-14	-1	34*	0
CNc1ccc(-c2cccc(CO)c2)cn1	3	11*	41*	-1	11	1
Cc1ccc(C(=O)OCC(=O)c2c[nH]c3ccccc23)cc1	6.5*	6	.	1.9*	9	2
CC(=O)Nc1cc2c3ccccc3ccc2c2ccccc12	0	3	.	-1	0	-1
O=C(Nc1nc2ccccc2[nH]1)C1CCC1	2	9	37	-2	10	2
CN(C)CC(=O)N[C@H]1CC[C@@H](CCn2cc(CN(C)C)nn2)O[C@H]1CO	.	.	-6	.	.	.
C[C@@H]1CN([C@H](C)CO)C(=O)Cc2cc(NS(=O)(=O)c3ccccc3)ccc2O[C@H]1CN(C)C(=O)NC1CCCCC1	.	.	-1	.	.	.
O=C(NNC(=O)c1ccc(NC(=O)C2CC2)cc1)c1ccc(F)cc1	-1	2	-3	-2	-1	2
C[C@@H]1CN([C@@H](C)CO)C(=O)Cc2cc(NS(=O)(=O)c3cn(C)cn3)ccc2O[C@@H]1CN(C)Cc1ccc(Cl)c(Cl)c1	.	.	0	.	.	.
C[C@H]1CN([C@@H](C)CO)C(=O)c2cc(C#Cc3ccccn3)cnc2O[C@@H]1CN(C)CC1CCCC1	.	.	-1	.	.	.
COc1cccc(OCc2cc(C(=O)NC(C)c3cnn(C)c3C)no2)c1 (stereo not given)	0	3	44*	-1	9	0
O=C(CN1C(=O)NC2(CCCCCC2)C1=O)c1ccc(Cl)cc1	2	1	52*	-1	15	0
Cc1noc(C)c1S(=O)(=O)Nc1ccc2c(c1)CC(=O)N([C@@H](C)CO)C[C@@H](C)[C@@H](CN(C)CC1CCCCC1)O2	.	.	-5	.	.	.
COCCCn1cc(CN2CC(N3CCN(CCN(C)C)CC3)CS2(=O)=O)nn1 (stereo not given)	4	0	.	0	-3	4
O=C(Nc1sc2c(c1C(=O)O)CCC2)c1cccs1	5.7*	4	46*	-1	.	1
C[C@@H]1CN([C@H](C)CO)C(=O)c2cc(NC(=O)c3ccccc3)ccc2O[C@@H](C)CCCCO[C@@H]1CN(C)C(=O)c1ccncc1	.	.	0	.	.	.
O=C(NCc1nnc(SCC(=O)N2CCCc3ccccc32)o1)c1c(F)cccc1Cl	-2	-4	0	-2	50*	0
Clc1ccc(OCc2nnc(-c3ccccc3Br)o2)cc1	0	0	0	2.1*	.	0
Cc1ccc(S(=O)(=O)Nc2cccc3c2O[C@@H](CN(C)C(=O)Nc2ccc4c(c2)OCO4)[C@@H](C)CN([C@@H](C)CO)C3=O)cc1	.	.	73*	.	.	.
COc1ccc(S(=O)(=O)N(C)C[C@@H]2OCc3cn(nn3)CCCC(=O)N([C@H](C)CO)C[C@H]2C)cc1	1	0	2	-1	-2	3.7*
O=C(c1cc2cc(Cl)ccc2o1)N1CCCCCC1	1	7	65*	-1	-1	2
Cc1ccc2cc3cc(C(=O)NC4CC4)oc3nc2c1	-1	4	45*	-1	31*	3
CCN(C[C@H]1N[C@H](CO)[C@H]1c1ccc(-c2ccccc2)cc1)C(=O)COC	.	.	2	.	.	.
C[C@H]1CN([C@@H](C)CO)C(=O)c2cc(-c3ccc(F)cc3)cnc2O[C@H]1CN(C)Cc1ccc(F)cc1	.	.	5	.	.	.
C[C@@H]1CCCCO[C@@H](CN(C)C(=O)c2ccccc2)[C@H](C)CN([C@H](C)CO)C(=O)c2cc(NC(=O)Nc3cccc4ccccc34)ccc2O1	.	.	14	.	.	.
SMILES	hcDAF-12 act	hgDAF12 agonist	esBAF inh	ssDAF-12 act	Wnt act	DAX1 inh
CC(=O)C1=C(C)N(c2ccccc2)C(=O)C1(NS(=O)(=O)c1ccc(N)cc1)C(F)(F)F (stereo not given)	5.6*	3	14	1.5*	-6	1
O=C(C[C@@H]1CC[C@@H](NC(=O)C2CCOCC2)[C@@H](CO)O1)NCc1ccccc1Cl	.	.	-3	.	.	.
Cc1nn(CC2CC2)c(=O)n1-c1ccccc1F	0	1	0	-1	0	0
O=C(c1cccc(F)c1)N1C[C@@H]2[C@H](c3ccccc31)[C@@H](CO)N2C(=O)c1ccc(F)cc1	.	.	-4	.	.	.
CCCCNC(=O)c1cc2c(-c3ccc(Cl)cc3)nn(C)c2s1	5.9*	6	-6	0	-3	-1
O=S(=O)(N[C@H]1CC[C@H](CCn2cc(C3CC3)nn2)O[C@H]1CO)c1ccc(Cl)cc1	.	.	2	.	.	.
Clc1ccc(-c2nc(C3CCCCC3)no2)cc1	-1	2	76*	-1	71*	0
CCC(C)NCC(=O)Nc1ccc(-c2nc3cc(NC(=O)CNC(C)CC)ccc3o2)cc1 (stereo not given)	1	4	-3	-1	-2	-1
O=Cc1ccc(OCc2ccc3ccccc3c2)cc1	3	12*	50*	0	16	1
Cc1cc(C(=O)c2ccccc2)nc2ccccc12	-2	-2	-2	-2	3	0
Cc1nc(NC(=O)c2ccccc2)nc2cc3c(cc12)OCO3	2	12*	49*	1	15	2
COc1ccccc1C(=O)Nc1nnc(SCC(=O)Nc2ccc3c(c2)oc2ccccc23)s1	4	-2	.	0	49*	0
Cn1c(NC(=O)c2ccccc2F)c(-c2cccs2)c(=O)c2ccccc21	0	-3	.	-1	33*	0
CCNC(=O)C[C@@H]1CC[C@H](NC(=O)C2CCC2)[C@H](CO)O1	.	.	5	.	.	.
O=C(Nc1ccc(C2SCCS2)cc1)c1ccccc1	4	11*	.	1.6*	49*	2
COCCNc1nnc(SCC(=O)c2ccc3c(c2)OCO3)s1	-1	-1	3	-1	-3	-1
O=C(NNC(=O)c1ccc2ccccc2c1O)NC1CCCCC1	1	-1	0	-1	2	0
O=C(COC(=O)c1ccc(O)cc1O)Nc1ccc2ccccc2c1	0	-3	25	-1	3	-2
CCN(CCn1cccn1)C(=O)CCc1nnc(CCCc2ccccc2)o1	2	13*	.	1.0*	.	1
CCC(=O)N[C@@H]1CC[C@@H](CC(=O)NCC2CCCCC2)O[C@@H]1CO	.	.	-1	.	.	.
N#C/C(=C/c1ccc(N2CCCCC2)o1)c1cccc(F)c1	-1	-4	74*	0	3	4.4*
